Bioassay records as filed in PubChem.
697 NFkB inh: lowers PMA/ionomycin-induced NF-kB signal in 697 B cells. 330,000 compounds, 0.33% hits. 697 B-cell NF-kB luciferase reporter, 16 h. inhibition, % at 4 µM; in the data active = inhibition above about 35%
Jurkat NFkB inh: lowers PMA/ionomycin-induced NF-kB signal in Jurkat cells; inhibition, % at 4 µM; 330,000 compounds, 0.53% hits; PMA/ionomycin-induced NF-kB luciferase reporter, luminescence; in the data active = inhibition above about 50%
Mdm2-MdmX inh: inhibitors of human Mdm2/MdmX interaction; O15151+Q00987; SaOS-2 split-luciferase Mdm2/MdmX complementation, luminescence; inhibition, % at 8 µM; 330,000 compounds, 3% hits; AID 485346;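 active = inhibition of at least 50% at 8 µM in the primary screen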
Target sequence (O15151 whole entry, looked up): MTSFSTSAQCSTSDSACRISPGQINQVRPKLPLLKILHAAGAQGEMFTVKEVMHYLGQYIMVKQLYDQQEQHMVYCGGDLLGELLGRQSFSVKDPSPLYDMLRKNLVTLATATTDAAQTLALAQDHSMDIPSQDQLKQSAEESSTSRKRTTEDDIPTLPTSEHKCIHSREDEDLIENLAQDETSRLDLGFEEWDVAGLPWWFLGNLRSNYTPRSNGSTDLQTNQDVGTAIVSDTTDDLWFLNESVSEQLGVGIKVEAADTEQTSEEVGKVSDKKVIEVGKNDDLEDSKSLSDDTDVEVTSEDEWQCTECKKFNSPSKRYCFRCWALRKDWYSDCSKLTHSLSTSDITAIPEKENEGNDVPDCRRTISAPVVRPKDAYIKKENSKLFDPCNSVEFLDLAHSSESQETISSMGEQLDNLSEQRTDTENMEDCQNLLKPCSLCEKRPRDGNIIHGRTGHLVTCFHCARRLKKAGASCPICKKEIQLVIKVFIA
Target sequence (Q00987 whole entry, looked up): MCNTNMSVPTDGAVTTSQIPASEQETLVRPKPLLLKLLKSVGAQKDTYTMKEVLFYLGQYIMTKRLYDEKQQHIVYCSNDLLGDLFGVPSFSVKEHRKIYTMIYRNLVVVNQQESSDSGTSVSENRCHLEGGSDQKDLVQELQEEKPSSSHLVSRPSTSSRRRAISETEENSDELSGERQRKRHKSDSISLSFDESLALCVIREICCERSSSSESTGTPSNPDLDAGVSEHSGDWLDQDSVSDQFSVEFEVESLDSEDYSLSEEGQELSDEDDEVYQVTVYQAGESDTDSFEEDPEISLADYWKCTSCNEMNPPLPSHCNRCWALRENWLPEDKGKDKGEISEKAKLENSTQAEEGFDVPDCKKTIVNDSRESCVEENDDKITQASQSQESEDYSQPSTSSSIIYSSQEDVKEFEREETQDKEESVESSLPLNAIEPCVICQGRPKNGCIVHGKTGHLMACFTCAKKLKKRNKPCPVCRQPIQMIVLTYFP
Beta apoptosis: beta cell apoptosis inhibition; protection from apoptosis, % (concentration not given with the values); INS-1E cytokine-induced death, ATP luminescence, 48 h; percent of positive-control rescue, neutral wells zero; 300,000 compounds, 0.8% hits;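 active = Every replicate reaches about 75%, or at least half do and their mean reaches it too, limit read from the data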;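 also: 0% = cytokine-treated negative control wells and 100% = positive control rescue; higher means more ATP so stronger rescue from cytokine killing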
Gli-Sufu antag: blocks Gli-Sufu signaling in a luciferase reporter. Sufu-KO-LIGHT fibroblasts, Gli luciferase reporter luminescence. inhibition, % at 5 µM. 340,000 compounds, 0.74% hits;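 active = inhibition above about 55%, limit read from the data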;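 also: 0% = DMSO-treated cells and 100% = wells with medium but no cells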
Mdm2 MdmX conf: confirmation of human Mdm2/MdmX interaction inhibitors. shares compounds with Mdm2-MdmX inh. Mdm2-MdmX binding, luminescent assay. inhibition, % at 8 µM. 10,000 compounds, 55% hits. AID 489028; in the data active = inhibition above about 40%
Full FLuc ctr: full-length luciferase inhibition in Mdm2/MdmX counter-screen | shares compounds with Mdm2-MdmX inh | SaOS-2 full-length luciferase counterscreen, luminescence | inhibition, % at 8 µM | 6,200 compounds, 77% hits;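 active = mean inhibition at 8 µM reaching about 37%, which flags the compound as non-specific, limit read from the data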;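 also: p53-null SaOS-2 cells with luciferase driven by a doxycycline-inducible promoter; compound on cells about two nights before reading with doxycycline added after day one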
Starred values were filed as active, the others as inactive. Shown are actives, neighbours in structure and some others; about 4% of the full set was active somewhere.

`COc1ccc(-c2nc3c(c(SCC(=O)N4CCOCC4)n2)Cc2c(CO)cnc(C)c2O3)cc1` gave 697 NFkB inh 31.6, Jurkat NFkB inh 8.5, Mdm2-MdmX inh 58.4*, Beta apoptosis 2.6, Gli-Sufu antag 20.7 and Mdm2 MdmX conf 28.5.
For CC(C)c1nc(SCC(=O)Nc2nc3c(s2)CCCC3)c2ccccc2n1 the results were 697 NFkB inh -169.8, Jurkat NFkB inh -3.1, Mdm2-MdmX inh 85.0*, Beta apoptosis -5.9, Gli-Sufu antag 7.5, Mdm2 MdmX conf 63.8* and Full FLuc ctr 45.1*.
`CCN(CC)CCn1c2c(c(SCC(=O)Nc3nc(C)cs3)nc1=O)CCCC2` gave 697 NFkB inh -27.0, Jurkat NFkB inh 1.9, Mdm2-MdmX inh 22.6, Beta apoptosis -5.1 and Gli-Sufu antag 11.8.
NC(=O)N=Nc1c2[nH]c3ccccc3nc-2c2ccccc12 was read as 697 NFkB inh 10.7, Jurkat NFkB inh -33.2, Mdm2-MdmX inh 81.6*, Beta apoptosis 62.4, Gli-Sufu antag -14.7, Mdm2 MdmX conf 52.4* and Full FLuc ctr 65.4*.
`N#Cc1c(-c2ccccc2)c(-c2ccccc2)nn(CC(=O)NNC(=O)Nc2ccc(Cl)c(Cl)c2)c1=O` gave 697 NFkB inh -16.2, Jurkat NFkB inh 11.0, Mdm2-MdmX inh 62.7*, Beta apoptosis 6.9, Gli-Sufu antag 14.6, Mdm2 MdmX conf 47.3* and Full FLuc ctr 35.9.
For Cc1ccnc(SCC(=O)NC2CCCCCC2)n1 the results were 697 NFkB inh 1.3, Jurkat NFkB inh 18.6, Mdm2-MdmX inh -13.8, Beta apoptosis 3.0 and Gli-Sufu antag 5.5.
`Cc1ccc(NC(=O)CN2CCN(S(=O)(=O)c3cccs3)CC2)cc1S(=O)(=O)N(C)C` gave 697 NFkB inh -11.1, Jurkat NFkB inh -10.1, Mdm2-MdmX inh -0.1, Beta apoptosis 3.9 and Gli-Sufu antag -22.2.
For COC(=O)c1ccc(/C=C/c2c(-c3ccsc3)oc3ccc(N4CCOCC4)cc23)cc1 the results were 697 NFkB inh -5.7, Jurkat NFkB inh -18.4, Mdm2-MdmX inh 56.8*, Beta apoptosis 0.2, Gli-Sufu antag -11.3 and Mdm2 MdmX conf 9.9.
Screening CCc1ccc(NC2=CC(=O)C(=O)c3ccccc32)cc1 returned 697 NFkB inh -62.0, Jurkat NFkB inh -10.6, Mdm2-MdmX inh 69.7*, Gli-Sufu antag -2.3, Mdm2 MdmX conf 64.8* and Full FLuc ctr 85.0*.
COc1ccccc1-c1noc(CCCC(=O)Nc2ccc(C(N)=O)cc2)n1 was read as 697 NFkB inh -17.0, Jurkat NFkB inh -6.6, Mdm2-MdmX inh 9.6, Beta apoptosis -3.5 and Gli-Sufu antag 1.4.
Screening CC(=O)c1ccc(NC(=S)NCC(c2ccco2)N2CCCC2)cc1 (centres undefined) returned 697 NFkB inh 6.3, Jurkat NFkB inh -7.2, Mdm2-MdmX inh -20.7, Beta apoptosis -2.5 and Gli-Sufu antag -1.7.
COc1ccc(-c2cc(=O)oc3c(C)c(OC(C)C(=O)Nc4ccc(CN5CCOCC5)cc4)ccc23)cc1 (centres undefined) was read as 697 NFkB inh -25.7, Jurkat NFkB inh 8.7, Mdm2-MdmX inh 49.7, Beta apoptosis 2.3 and Gli-Sufu antag 45.0.
Screening COCCN(Cc1nc2ccccc2c(=O)[nH]1)C(=O)COc1ccccc1-c1ccccc1 returned 697 NFkB inh -1.3, Jurkat NFkB inh -5.7, Mdm2-MdmX inh 53.2*, Gli-Sufu antag 3.0, Mdm2 MdmX conf 43.2* and Full FLuc ctr 85.6*.
`Cc1ccc(CNC(=O)COC(=O)COc2ccc(C#N)cc2)cc1` gave 697 NFkB inh 12.0, Jurkat NFkB inh -6.1, Mdm2-MdmX inh -34.0, Beta apoptosis -3.2 and Gli-Sufu antag -1.8.
`CN(C)c1nc(Nc2ccc(F)cc2)nc(Oc2ccc(F)cc2)n1` gave 697 NFkB inh 3.6, Jurkat NFkB inh 9.1, Mdm2-MdmX inh 7.6 and Gli-Sufu antag 7.4.
Cc1ccc(Sc2ccc(NC(=O)CCl)cc2)c(C)c1 was read as 697 NFkB inh 24.6, Jurkat NFkB inh 15.6, Mdm2-MdmX inh 65.7*, Beta apoptosis 3.2, Gli-Sufu antag -13.9 and Mdm2 MdmX conf 9.1.
Cc1ccc(NC(=O)COc2cccc(-n3cnnn3)c2)cc1S(=O)(=O)N1CCOCC1 was read as 697 NFkB inh 16.7, Jurkat NFkB inh 14.1, Mdm2-MdmX inh -9.3, Beta apoptosis 1.2 and Gli-Sufu antag -1.4.
For CCOC(=O)c1sc2ncn(CC(=O)Nc3cc(C)on3)c(=O)c2c1C the results were 697 NFkB inh 19.4, Jurkat NFkB inh 6.6, Mdm2-MdmX inh 55.0*, Gli-Sufu antag -4.0 and Mdm2 MdmX conf -9.6.
For O=C(NCCCN1CCCC1)c1ccc2c(Cl)c3c(nc2c1)CCCC3 the results were 697 NFkB inh -23.9, Jurkat NFkB inh -26.6, Mdm2-MdmX inh 71.7*, Beta apoptosis -0.8, Gli-Sufu antag 12.9, Mdm2 MdmX conf 50.7* and Full FLuc ctr 44.8*.
C=CCN=C1NN=C(c2cc(C)n(CC=C)c2C)CS1 was read as 697 NFkB inh -61.5, Jurkat NFkB inh -33.1, Mdm2-MdmX inh 86.8*, Beta apoptosis 2.3, Gli-Sufu antag 71.3*, Mdm2 MdmX conf 89.0* and Full FLuc ctr 50.1*.
`O=C(COc1ccc(-c2nnco2)cc1)N1CCOCC1` gave 697 NFkB inh 2.2, Jurkat NFkB inh 4.6, Mdm2-MdmX inh -7.0, Beta apoptosis 6.1 and Gli-Sufu antag -2.1.
Screening CN1CCN(CCC(=O)N/N=C/c2ccccc2F)CC1 returned 697 NFkB inh 28.8, Jurkat NFkB inh 0.9, Mdm2-MdmX inh -30.0, Beta apoptosis -1.1 and Gli-Sufu antag 7.8.
`COc1ccc(C(CNC(=O)c2ccc(S(=O)(=O)N3CCCC3)cc2)N(C)C)cc1OC` (centres undefined) gave 697 NFkB inh 12.6, Jurkat NFkB inh 0.0, Mdm2-MdmX inh -11.7, Beta apoptosis -8.1 and Gli-Sufu antag 23.3.
`CC(C)(C)Cc1cc(N)on1` gave 697 NFkB inh -32.9, Jurkat NFkB inh 6.4, Mdm2-MdmX inh -6.8, Beta apoptosis -3.6 and Gli-Sufu antag -1.0.
Screening COc1cc(OC)c2c(-c3cccc(-c4ccc(C#N)cc4)c3)cc(=O)oc2c1 returned 697 NFkB inh -37.7, Mdm2-MdmX inh 42.7 and Gli-Sufu antag 1.2.
CC12CCC(C(=O)NCc3ccc(F)cc3)(OC1=O)C2(C)C (centres undefined) was read as 697 NFkB inh 4.0, Jurkat NFkB inh 1.5, Mdm2-MdmX inh 10.2, Beta apoptosis -2.1 and Gli-Sufu antag -18.3.
COc1ccc(CNC(=O)Cn2cnc3c(NCc4ccccc4)ncnc32)cc1 was read as 697 NFkB inh 6.1, Mdm2-MdmX inh 61.2*, Gli-Sufu antag -11.3 and Mdm2 MdmX conf 27.9.
